Test results taken from PubChem BioAssay AID1347417 (National Center for Advancing Translational Sciences (NCATS), 2020).
The campaign covered roughly 120,000 compounds. About 5,300 (4.4%) were called active. A call without a number means that no potency is given here. About 22% were inconclusive and are not listed. This excerpt belongs to a sample that is enriched for actives. Values without a mark were called inactive. Calls come from the whole dose curve; as a rule, active = well fitted inhibition curve with a large enough effect; inconclusive = small, poorly fitted or top-dose-only effect; inactive = no such curve, though single readings can be large or run the other way.
Potency is the fitted concentration of half-maximal effect.

Test: qHTS Primary assay for Inhibitors of Plasmodium falciparum Dd2 growth in vitro; note: nearly all actives have a fitted effect of over 65% in size
Settings: P. falciparum Dd2 growth, SYBR Green, 72 h; series mostly up to 28.9 µM
Text: Malaria, a parasitic disease spread to humans through the bite of a Plasmodium infected Anopheles mosquito, continues to be a global health burden affecting millions of people, with an estimated 228 million cases and 405,000 deaths in 2018. Concerns about safety and limitations of current antimalarial treatments strongly emphasize the need to develop new therapeutic options. The scarce number of chemotypes and validated drug targets with efficacy against the liver stage, have hindered development of new antimalarials. To address this, a chemoprophylactic drug discovery effort was conducted through a combined phenotypic high-throughput asexual blood stage and liver stage screen, providing a robust foundation to identify liver-stage active lead chemotypes. Compounds were initially screened against Plasmodium falciparum Dd2 strain parasites using a in vitro SYBRGreen-1 based 72 hr proliferation assay to identify novel chemotypes to advance to liver stage assays. NIH/NCATS Early Translation Branch Assay Submitter (PI): Anton Simeonov Ph.D.
Malaria-vivax Assay Protocol: PROTOCOL TABLE (as described by Inglese et al., 2007) SEQUENCE No. (e.g., 1, 2, 3, etc.); […] (e.g., Cells, Incubation, Reagent, etc.); VALUE; DESCRIPTION SEQUENCE, Parameter, Description 1; Reagent; 3 uL complete malaria growth medium, 1536 TC treated Black clear bottom plate 2; Controls; 23 nL positive control artesunate (300 nM final) to column 1; Neutral control DMSO to columns 2-4 3; Compound; 23 nL of compounds in dose response concentration (29 uM to 0.5 nM final) 4; Reagent; 5 uL malaria infected red blood cells (2.5% hematocrit final, 0.3% parasitemia 5; Time; 72 hours at 37C (5% O2, 5% CO2, 90% N2; 95% Rh) 6; Reagent; 2 uL lysis buffer/SYBRGreen-1, 25 sec shake immediately following dispense 7; Time; ~16 hours at 37C (5% O2, 5% CO2, 90% N2; 95% Rh) 8; Detector; EnVision (PerkinElmer) bottom read at 485/14nm excitation and 535/25 nm emission NOTES (numbers refer to sequence above): 1; Complete Malaria Growth Media: 1X RPMI-1640 w/L-glutamine, 5.5g/L Albumax II, 367 uM Hypoxanthine, 25 mM HEPES, 0.25% Sodium Bicarbonate, 35 uM Gentamicin sulfate 2; Controls were added using the Kalypsis Pintool (Wako USA) equipped with 1536 pinhead 3; Compounds were added in a 7-point, titration with a high final concentration of 29 uM by Pintool from seven inter-plate titrations of library plates and two DMSO control plates at the beginning and end (see Yasgar et al., 2008). 4; Red blood cells infected with Plasmodium falciparum Dd2 parasites were used. 6; Lysis buffer: 20 mM Tris-HCl, 10 mM EDTA, 0.16% Saponin, 1.6% Triton-X, 10X SYBR Green. REFERENCE: Inglese J, Shamu CE, Guy RK. 2007. Reporting data from high-throughput screening of small-molecule libraries. Nat Chem Biol. doi:10.1038/nchembio0807-438 Yasgar A, Shinn P, Jadhav A, Auld D, Michael S, Zheng W, Austin CP, Inglese J, Simeonov A. 2008. Compound Management for Quantitative High-Throughput Screening. J Lab Autom 13:79-89. doi:10.1016/j.jala.2007.12.004
Molecule `O=C(NC1CCCC1)N1CCC(Oc2ccc(-c3noc(C4CC4)n3)cc2)C1` (stereo unspecified) has an activity, negative = inhibition of 5.78% [at 5.79 µM]. For `Cc1nn2c(c1-c1ccnn1C(C)C)N(CC1CCOCC1)CCC2`, the Potency was “inactive”. In the case of `Cc1cc2nc3n(c(=O)c2n1CC(=O)NCc1ccc(F)cc1)CCCCC3`, the Potency is reported as “inactive”. For `NCC(=O)N1Cc2ccccc2CC2(CCCCN2CC2CCOCC2)C1` (stereo unspecified), the Potency was “inactive”. In the case of `O=C(NCc1ccccc1)N1CCN2C(=O)NC[C@H]2C1`, the Potency is reported as “inactive”. With `Cc1ccc(NC(=O)N2CC[C@H]3C(=O)NCCCCCN(Cc4cccnc4)[C@@H]3C2)cc1C` the Potency was 8.91 µM (active). In the case of `Cc1ccccc1CSc1nc(-c2ccccc2)nc2c1Cc1c(CO)cnc(C)c1O2`, the Potency is reported as 3.98 µM (active). For `Cn1c(=O)n(C)c2cc(NS(=O)(=O)c3ccc(F)cc3)ccc21`, the Potency was “inactive”. With `Cc1cccnc1NC(=O)C1c2ccccc2C(=O)N(C2CCCC2)C12CCCC2` (stereo unspecified) the Potency was “inactive”. In the case of `COc1ccc(-c2[nH]nc3ncc(-c4ccccc4)nc23)c(C)c1`, the Potency is reported as “inactive”. For `Cc1ccc(-n2nc3n(c2=O)CCN(C(=O)C(C)(C)C)C3)cc1`, the Potency was “inactive”. With `CC(C)Cc1ccc(CN2CCC3(CC2)Cc2ccccc2CNC3=O)cc1` the Potency was 11.2 µM (active). In the case of `CCOC(=O)c1ccc(N2C(=O)c3n[nH]c(C)c3C2c2ccc(O)c(OC)c2)cc1` (stereo unspecified), the Potency is reported as “inactive”. With `CCC[S+](=O)([O-])NC1CCN(C(=O)N2CC3CC(C2)[C@H]2CCCC(=O)N2C3)CC1` (stereo partly specified) the Potency was “inactive”. With `Oc1ccc(-c2nc(C3CC3)nc3c2CN(Cc2ccc(F)cc2)CC3)cc1` the Potency was 5.62 µM (active). In the case of `COc1ccc(C(=O)Nc2ccc(-c3noc([C@@H]4CCCN4Cc4ccc(S(C)(=O)=O)cc4)n3)cn2)cc1`, the Potency is reported as “inactive”. With `Cc1ccc(Cl)cc1NC(=O)CN1C(=O)NC2(CCC(C)CC2)C1=O` (stereo unspecified) the Potency was “inactive”. In the case of `O=C1NCc2ccccc2CC12CCN(Cc1cccc(Cl)c1)CC2`, the Potency is reported as “inactive”. In the case of `C[S+](=O)([O-])N1CCC(Cn2ccc3c(N4CCOCC4)nc(-c4cccc(O)c4)cc32)CC1`, the Potency is reported as “inactive”. With `COC(=O)c1ccccc1NC(=O)C(Cc1ccccc1)N1Cc2ccccc2C1=O` (stereo unspecified) the Potency was “inactive”. With `CCCNC(=O)[C@@H]1Cc2cn(Cc3cc(C)on3)c3cccc(c23)[C@H](CC(C)C)N1` the Potency was “inactive”. With `O=C(c1cccc(Cl)c1)N1CCC2(CC1)NCc1ccccc1NC2=O` the Potency was “inactive”. With `Nc1nc2c(s1)C(c1ccccc1)CC(=O)N2` (stereo unspecified) the Potency was “inactive”. In the case of `O=C(O)CCC(=O)N1Cc2[nH]cnc2C[C@H]1c1nc(-c2ccc3ccccc3c2)no1`, the Potency is reported as “inactive”. For `CCOC(=O)C1CCN(C(=O)c2cccc3c2CCN3C(=O)Nc2ccccc2)CC1`, the Potency was 11.2 µM (active). With `Cc1ccc(-c2nc(S(=O)(=O)c3ccc(C)cc3)c(N3CCCCCC3)o2)cc1` the Potency was “inactive”. With `COC(=O)C1=C(C)N=C2SC=C(CC(=O)NCc3ccco3)N2C1c1cccc(F)c1` (stereo unspecified) the Potency was “inactive”. With `COc1ccc(CCNC(=O)c2noc(-c3ccc(C)cc3)n2)cc1OC` the Potency was “inactive”. In the case of `CN(C)c1ccc(C(=O)N[C@H]2C[C@H]3C(=O)NC[C@@H](CCC(=O)N4CCCCC4)N3C2)cc1`, the Potency is reported as “inactive”. In the case of `O=C(NCCc1ccc(Cl)cc1)c1ccc2nc(CCc3ccccc3)oc2c1`, the Potency is reported as “inactive”. In the case of `O=C(NCCC1CCN(C(=O)Nc2ccc(F)cc2F)CC1)c1cccs1`, the Potency is reported as “inactive”. In the case of `Cn1cnc(C(=O)N2CCC(OC3CCN(S(C)(=O)=O)CC3)CC2)c1`, the Potency is reported as “inactive”. With `CC(C)c1ccc(CNC(=O)c2noc(-c3ccc[nH]c3=O)n2)cc1` the Potency was “inactive”. For `COc1ccc(N2CCN(CCCNC(=O)C3(CCO)CC34CCOCC4)CC2)cc1` (stereo unspecified), the Potency was “inactive”. With `Cc1ccc2oc3c(c(=O)c2c1)C(c1ccc([N+](=O)[O-])cc1)N(CCCN1CCOCC1)C3=O` (stereo unspecified) the Potency was 10 µM (active). In the case of `Cc1ccsc1-c1[nH]nc2ncc(-c3ccccc3O)nc12`, the Potency is reported as “inactive”. In the case of `CN(C)C(=O)c1nc(-c2cccnc2)c2ccccn12`, the Potency is reported as “inactive”. In the case of `O=C(O)c1ccc(CSc2nc3cccnc3n2Cc2cccc(F)c2)cc1`, the Potency is reported as “inactive”. With `Cn1nccc1CN1CCc2nc(C3CC3)nc(-c3ccc(O)cc3)c2C1` the Potency was “inactive”. In the case of `Cn1nnnc1SCCNCc1ccc(Cl)c(Cl)c1`, the Potency is reported as “inactive”. In the case of `Cc1ccccc1C(=O)N[C@@H]1CN(c2ncccn2)C[C@H]1CO`, the Potency is reported as “inactive”. In the case of `CCOC(=O)C1CCCN(C(=O)Cc2ccc(N(Cc3cccc(F)c3)C(=O)c3ccco3)cc2)C1` (stereo unspecified), the Potency is reported as 3.98 µM (active). In the case of `Cc1ccccc1NC(=O)c1cc2cn(C(C)C)cc2s1`, the Potency is reported as 8.91 µM (active). With `Cc1ccc(N2CCN(C(=O)c3ccc4c(c3)N(C)C3CCCCCN3C4=O)CC2)cc1` (stereo unspecified) the Potency was “inactive”. With `COC(=O)N1CCC2(CC1)C(=NC1CCCC1)NC(=O)N2c1cc(F)cc(F)c1` the Potency was “inactive”. For `O=C(NCCC1CCN(C(=O)Nc2cc(F)ccc2F)CC1)c1cc(F)ccc1F`, the Potency was “inactive”. In the case of `C=CCCC(CN1CCCC1)Oc1cncc(C(=O)N2CCCC2)n1` (stereo unspecified), the Potency is reported as 7.94 µM (active). With `O=C1CC2(CCN(C(=O)CCn3ccccc3=O)C2)C(=O)N1` (stereo unspecified) the Potency was “inactive”. In the case of `O=C(NC1CCN(Cc2ccccc2)CC1)c1ccc(Cn2c(=O)c3ccccc3n(Cc3cccc(F)c3)c2=O)cc1`, the Potency is reported as 7.94 µM (active). For `CN1CCCN(S(=O)(=O)c2ccccc2)CCC(=O)NCC1`, the Potency was “inactive”. With `Cc1ccc(CN2CCC(CNC(=O)c3cnn(-c4ccccc4Cl)c3C3CCN(C(=O)OC(C)(C)C)CC3)CC2)cc1` the Potency was 2.82 µM (active).
